The panel holds about 83,000 compounds, 20% with a hit somewhere; the sample as a whole holds those more often.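 Method: cells in 96-well plates; compound added at one concentration; 48 h incubation; percent growth measured; values under 10 scored active.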 Active and inactive are the calls of the source.
test system: COLO 205 colon; test: NCI-60 one-dose screen, 48 h (100 = growth as untreated, 0 = no growth, -100 = all killed); conditions: 10 µM unless noted
Procedure: Cells are grown in 96 well plates and exposed to the test compound for 48 hours. Compounds are tested at a single concentration, which is 10^-5 M for most compounds. The reported endpoint is percent growth (GI% or GIPRCNT), where numbers from 0 - 100% represent growth inhibition, and numbers from -100% - 0 represent cell death. For example, a value of 40 represents 60% growth inhibition. A value of 0 means no net growth occurred over the course of the experiment. A value of -40 indicates 40% of cells at the beginning of the experiment died by the end of the experiment. A value of -100 means all cells are dead at the end of the experiment.
NCI-60 Human Tumor Cell Lines Screen was performed using the standard one-dose NCI protocol, which is described in more detail at https://dtp.cancer.gov/discovery_development/nci-60/default.htm.
Compounds with GIPRCNT values below 10 were considered active. Activity score was based on GIPRCNT using the following formula: […]
Score is 0 for GIPRCNT values of 100 or above, 50 for GIPRCNT values of 0, and 100 for GIPRCNT values of -100.

SMILES	growth
CCCCOc1nc2ccc(Cl)cc2cc1/C=C/C(=O)/C=C1/CC(c2cc3cc(Cl)ccc3nc2OCCCC)Nc2ccccc2N1 (stereo not given)	90.9% (inactive)
CCC(O)(C(c1ccccc1)c1ccccn1)C(c1ccccc1)c1ccccn1 (stereo not given)	105% (inactive)
COc1ccc(/C(C)=C(\c2ccc(Cl)cc2)c2ccc(OCCN3CCCC3)cc2)cc1F	-40.6% (active)
COc1ccc(/C=C2\COc3ccc(O)cc3C2=O)c(OC)c1	108% (inactive)
CCCCCCCCc1cc[n+](CC(=O)c2ccc(Br)cc2)cc1	-89.6% (active)
COc1ccc(/C(C)=C(\c2ccc(Cl)cc2)c2ccc(OCCN(C)C)cc2)cc1F	26% (inactive)
C=C1C(=O)O[C@H]2[C@H]1CC/C(COC(=O)/C=C\C(=O)NCc1ccc(Cn3c(=O)sn(CCCC)c3=O)cc1)=C\CC[C@@]1(C)O[C@@H]21	-51.2% (active)
O=C(O)C1C[C@](O)(c2ccc(F)cc2)[C@@H](c2ccc(F)cc2)O1 (stereo not given in full)	110% (inactive)
Nc1c(-c2nc3ccc(Br)cc3c(=O)[nH]2)nnn1-c1ccccc1	102% (inactive)
Cc1cc2c(F)c(Oc3ncnc(Nc4ccc(N5C[C@@H](C)N[C@@H](C)C5)cc4)c3C#N)cc(F)c2[nH]1	-56.5% (active)
COc1ccc(-c2nc3sccn3c2/C=C/C(=O)c2c[nH]c3ccccc23)cc1	102% (inactive)
NS(=O)(=O)c1cnccc1-n1ccc(=O)c(S(N)(=O)=O)c1	94.4% (inactive)
COc1ccc(OC)c(Nc2nc3nonc3nc2Nc2cc(OC)ccc2OC)c1	93.7% (inactive)
NS(=O)(=O)c1cn(-c2ncnc3nc[nH]c23)ccc1=O	100% (inactive)
COc1ccc2cc(-c3ccc(C(=O)NN)c(C)n3)ccc2c1	104% (inactive)
N#Cc1c(N)nc2c(nnn2-c2cccc(Br)c2)c1N	105% (inactive)
O=C(CCc1nc(-c2cccc(Cl)c2)no1)Nc1ccccn1	117% (inactive)
COc1ccc(-c2cc(-c3ccc(Nc4nc(Nc5ccccc5)nc(Nc5ccc(Cl)cc5)n4)cc3)nc(N)n2)cc1	68.4% (inactive)
Cc1nc(Nc2ccc(NC(=S)Nc3ccccc3)cc2)c2ccccc2n1	106% (inactive)
Cc1nc(Nc2ccc(NC(=S)Nc3ccccc3)cc2)nc2nc(SCc3ccccc3)[nH]c(=O)c12	126% (inactive)

SMILES	growth
COc1cc(C2CC(c3ccc(Nc4nc(Nc5ccc(F)cc5)nc(Nc5ccc(Cl)cc5)n4)cc3)=NN2C(C)=O)cc(OC)c1OC (stereo not given)	58% (inactive)
Cc1ccc(-n2nnc(C3=NCCc4c3[nH]c3ccc(Cl)cc43)c2C)cc1	101% (inactive)
COc1cc(NC(=O)c2cc(O)c(CC=C(C)C)c(O)c2)cc2c1O[C@]1(C)CC[C@@H](O)C(C)(C)[C@H]1C2	-28.8% (active)
O=[N+]([O-])c1ccc2[nH]cc(-c3c4ccsc4cc4[nH]c5ccc([N+](=O)[O-])cc5c34)c2c1	-50.3% (active)
O=C1c2ccccc2C(=O)c2cc(Cn3cc[n+](Cc4ccc5ccccc5c4)c3)ccc21	58.6% (inactive)
COc1ccc(/C(C)=C(\c2ccc(Cl)cc2)c2ccc(OCCCN(C)C)cc2)cc1F	7.6% (active)
COC1(CC[C@@H](C)COC2OC(CO)C(O)C(O)C2O)O[C@H]2C[C@H]3[C@@H]4CC=C5C[C@@H](OC6OC(CO)C(OC7OC(C)C(O)C(O)C7O)C(O)C6OC6OC(C)C(O)C(O)C6O)CC[C@]5(C)[C@H]4CC[C@]3(C)[C@H]2[C@@H]1C (stereo not given in full)	-12.2% (active)
C[N+](C)(C)CCOC(OCC[N+](C)(C)C)(c1ccccc1)c1ccccc1	116% (inactive)
CCCCNC(=O)NS(=O)(=O)c1ccc(N2N=C(c3ccc(C)cc3C)CC2c2ccc(N(C)C)cc2)cc1 (stereo not given)	75.6% (inactive)
C=C1C(=O)O[C@H]2[C@H]1CC/C(COC(=O)/C=C\C(=O)NCc1ccc(Cn3c(=O)sn(-c4ccc(OC)cc4)c3=O)cc1)=C\CC[C@@]1(C)O[C@@H]21	-45.9% (active)
CCCCNC(=O)c1cc(NCc2cc(O)ccc2O)ccc1O	108% (inactive)
CCCCCCCCCCCCCCCCCC1=NCCN1C(=O)OCCO	-72.9% (active)
COc1cc(/C=C/C(=O)c2ccc(Nc3nc(Nc4ccccc4)nc(Nc4ccc(Cl)cc4)n3)cc2)cc(OC)c1OC	94.8% (inactive)
COc1cc(-c2cc(-c3ccc(Nc4nc(Nc5ccccc5)nc(Nc5ccc(Cl)cc5)n4)cc3)nc(N)n2)cc(OC)c1OC	76.6% (inactive)
COc1cc(/C=C/c2nc(Nc3ccc(S(=O)(=O)Nc4cc(C)on4)cc3)c3ccccc3n2)ccc1O	106% (inactive)
COc1cccc(/C=C2\COc3ccc(O)cc3C2=O)c1OC	92.1% (inactive)
CCCc1cc(=O)oc2c3c(c4c(c12)OC(C)(C)C=C4)O[C@@H](C)[C@H](C)C3=O	74.8% (inactive)
CCOC(=O)c1nnn(-c2ccccc2)c1C1=CN(C)CCC1	113% (inactive)
COc1cc(-c2ncn(/C=C\c3nnco3)n2)cc(C(F)(F)F)c1	0.0945% (active)
Cn1cc(-c2ccc3nc(-c4ccc(CC(=O)Nc5cc(C(C)(C)C)no5)cc4)cnc3c2)cn1	61.6% [30 µM] (inactive)

Source: PubChem BioAssay (NCI)
